Shown are actives, neighbours in structure and some others; about 6.7% of the full set was active somewhere.
KB-3-1 cytotox – kills parental KB-3-1 adenocarcinoma cells; KB-3-1 viability, CellTiter-Glo ATP luminescence, 72 h; Potency, µM (titrated, usually from 46.1 µM), usual class: cytotoxic; 400,000 compounds, 1.4% hits; AID 1347075; further: nearly all actives have a fitted effect of over 60% in size
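Parental KB-3-1 adenocarcinoma cells in phenol-red-free DMEM with 10% FBS were pin-treated with compounds at several concentrations, incubated 72 h at 37 °C, and viability read by CellTiter-Glo luminescence; concentration-effect curves were fitted after normalization.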
KB-V1 MDR tox – KB-V1 MDR subline cytotoxicity. AID 1347076. Potency, µM (highest dose often 46.1 µM), usual class: cytotoxic. 400,000 compounds, 3.4% hits. KB-V1 MDR cells viability, CellTiter-Glo, 72 h; further: nearly all actives have a fitted effect of over 60% in size
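KB-V1 cells (P-gp-expressing MDR subline of KB-3-1) in phenol-red-free DMEM with 10% FBS were exposed to library compounds over a concentration series for 72 h at 37 degrees C. Viability read by CellTiter-Glo luminescence; concentration-effect curves fitted after normalization.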
MCF10A rerep – induces DNA re-replication in MCF 10a normal breast cells; MCF 10A DNA re-replication, Hoechst nuclear intensity, 48 h; Potency, µM (highest dose often 46.1 µM), hits mostly activators; 350,000 compounds, 2.9% hits; AID 624296; further: nearly all actives have a fitted effect of over 50% in size
SW480 rereplic – DNA re-replication induction in SW480 cells; 340,000 compounds, 1.8% hits; SW480 DNA re-replication, Hoechst DNA content imaging, 48 h; Potency, µM (top dose mostly 46.1 µM), usual class: activators; AID 624297; further: nearly all actives have a fitted effect of over 55% in size
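Image-based DNA-content assay: after two days of treatment, nuclei were labelled with the DNA dye Hoechst and imaged, and hits were compounds raising the count of nuclei showing high fluorescence intensity.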
PINK1 modulator – changes PINK1 expression | AID 624263 | Potency, µM (series often up to 76.6 µM), usual class: activators | PINK1 immunofluorescence, high-content cytometry, 24 h | 410,000 compounds, 0.2% hits; active means well fitted activation curve with a large enough effect; inconclusive means small, poorly fitted or top-dose-only effect; cell line not stated here; further: nearly all actives have a fitted effect of over 65% in size
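A stable cell line was treated with compounds at 5 concentrations for 24 hours, with CCCP as control. PINK1 levels and mitochondrial localization were measured by immunofluorescence with mitochondrial, cell and nuclear markers after fixation, read by laser-scanning cytometry.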
A number is an active result; – = inactive; ? = inconclusive; · = no result given. Unless noted, the call rests on the fitted dose curve; in most records, active means well fitted curve in the direction sought with a large enough effect; inconclusive means small, poorly fitted or top-dose-only effect, or another doubt; inactive means no such curve, though single readings can be large; an effect the other way counts as inactive or inconclusive.

SMILES	KB-3-1 cytotox	KB-V1 MDR tox	MCF10A rerep	SW480 rereplic	PINK1 modulator
COc1ccccc1C1CN(Cc2cnn(C)c2)Cc2ccccc2O1 (configuration not stated)	·	·	·	·	–
O=C(CN1C(=O)c2ccccc2C1=O)NCC1Cc2cccc(-c3ncccn3)c2O1 (configuration not stated)	·	·	·	·	–
COc1ccc(C(=O)NNC(=O)c2ccc3ccccc3n2)cc1	?	?	?	?	–
Cc1ccc(C2Nc3ccccc3-n3c(-c4ccccc4)c4c(=O)n(C)c(=O)n(C)c4c32)o1 (configuration not stated)	–	–	·	·	–
O=C(/C=C/c1cccc([N+](=O)[O-])c1)Nc1cccc(NC(=O)c2ccco2)c1	?	?	16µM	–	–
COc1cc(NC(=O)CN2c3ccccc3CC2C)cc(OC)c1OC (configuration not stated)	–	–	–	–	–
COC(=O)c1ccc(COc2ccccc2/C=C(\C#N)C(=O)Nc2c(C)cc(C)cc2C)cc1	11.6µM	16.4µM	5.8µM	8.2µM	?
Cc1ccc(NC(=S)N2CCSC2c2cccs2)cc1 (configuration not stated)	–	–	–	?	–
O=[N+]([O-])c1ccc(N/N=C/c2cccnc2)cc1	–	–	–	?	–
Cc1ncc2c(c1CNC(=O)c1ccc3c(c1)OCO3)CCN(C(=O)c1ccoc1)C2	·	·	·	·	–
Cc1cc(C)c(C#N)c(SCC(=O)Nc2cc(C)on2)n1	–	8.2µM	?	?	–
CC(C)CNC(=S)Nc1ccc(Oc2ccccc2)cc1	20.6µM	16.4µM	8.2µM	–	?
COC(=O)NC(NC(=S)Nc1ccc([N+](=O)[O-])cc1)C(Cl)(Cl)Cl (configuration not stated)	?	20.6µM	–	–	20µM
O=C(CNC(=O)c1ccc2c(c1)OCO2)N/N=C/c1cc(Br)ccc1O	?	–	–	4.1µM	–
Cc1cc(O)c(C(=O)/C=C/c2ccccc2)c(=O)o1	?	–	?	–	–
Cc1nc(SCC(=O)NCc2ccco2)[nH]c(=O)c1C	–	?	23.1µM	?	–
O=C(NCc1cccs1)C1Cc2c(-c3ccc(Cl)cc3)ccnc2O1 (configuration not stated)	2.1µM	?	·	·	–
O=C(O)[C@H]1C[C@@H](CP(=O)(O)O)CCN1	·	·	–	–	·
Cc1ccc(C(=O)NC2(C(F)(F)F)N=C(c3ccccc3)N(C3CCCCC3)C2=O)cc1 (configuration not stated)	–	–	·	·	–
O=C(N/N=C/c1cc([N+](=O)[O-])ccc1O)c1cccc(NC(=O)c2cccc(Cl)c2)c1	–	–	–	2.3µM	–
NC(=O)C1CCN(CCS(=O)(=O)c2ccc(Cl)cc2)CC1	–	–	?	18.4µM	–
CC(C)OC(=O)CC(=O)CSc1nc2c(c(-c3cccs3)c1C#N)CCC2	–	–	20.6µM	–	–
CCCNC(=S)N(Cc1ccccc1)Cc1nc2ccccc2c(=O)[nH]1	?	5.2µM	–	–	–
Cc1nc2ccccc2nc1SCC(=O)c1ccccc1	?	2.6µM	–	–	–
CCCCNc1c(-c2ccc(OC)c(SC3CCCCC3)c2)nc2ccc(Cl)cn12	–	–	20.6µM	–	–
SMILES	KB-3-1 cytotox	KB-V1 MDR tox	MCF10A rerep	SW480 rereplic	PINK1 modulator
COc1cccc2c1O/C(=N\O)C(C(=O)Nc1ccc(C)cc1)C2 (configuration not stated)	4.1µM	–	18µM	?	–
Cc1ccc(N(CC(=O)NC2CCCCCC2)S(=O)(=O)c2c(C)nn(C)c2C)cc1	–	9.2µM	–	–	–
CCC(O)(CC)C(=O)NN(C(=O)CCl)c1ccccc1	?	–	–	?	–
CCn1c(SCc2nc(-c3ccc(OC)c(OC)c3)no2)nnc1-c1cccs1	–	9.2µM	–	–	–
CCCSc1nnc(NC(=O)Nc2ccc(C)cc2)s1	–	–	–	–	–
COc1ccc(S(=O)(=O)N2CCOCC2)cc1NC(=O)CCNC(=O)c1ccc([N+](=O)[O-])cc1	–	–	?	?	–
O=Nc1c(O)[nH]c2ccc(Cl)c(Cl)c12	0.41µM	?	–	–	–
Cc1cc(C(=O)C(C)OC(=O)c2ccc(NC(=O)CC#N)cc2)c(C)n1-c1ccc(OC(F)F)cc1 (configuration not stated)	2.91µM	18.4µM	–	–	–
Cc1noc(C)c1C(=O)N(C)CC(=O)Nc1ccc(F)c(F)c1F	–	–	–	–	–
CC1(C)Cc2c(sc3nnn(Cc4ccccc4)c(=O)c23)CO1	–	–	?	–	–
Cc1c2c(nc3nc4ccccc4n13)CC(C)(C)CC2=O	–	14.6µM	–	–	–
CC(C)c1ccc(NC(=S)NC2CCN(Cc3ccccc3)CC2)cc1	?	21µM	–	?	–
CCOC(=O)c1[nH]c2ccc(OC)cc2c1NC(=S)N1CCN(c2ccc(F)cc2)CC1	–	–	–	–	–
Cc1c(Cl)c([N+](=O)[O-])nn1CCCC(=O)Nc1sc2c(c1C(N)=O)CCC(C)C2 (configuration not stated)	–	–	–	–	–
CCn1c(SCc2cccc(C)c2)nnc1-c1ccccc1	–	14.6µM	–	–	–
CC(=O)c1ccccc1C(=O)NCC1Cc2cccc(-c3cccnc3)c2O1 (configuration not stated)	·	·	·	·	–
C[C@@H]1COc2cc(N3CCC[C@@H]3CO)ccc2S(=O)(=O)N1	–	–	·	·	–
COc1ccc(N(CC(=O)N2CCCCC2)S(=O)(=O)c2c(C)nn(C)c2C)cc1	–	–	–	–	–
COc1ccc(C2CCCN2C(=S)Nc2cccc(Cl)c2)cc1OC (configuration not stated)	?	–	–	–	–
Cc1ccc(C(C(=O)NC2CCCC2)N(CCCO)C(=O)Cn2nnc(-c3ccc(C)o3)n2)cc1 (configuration not stated)	–	–	–	–	–
O=C(CCCCCn1c(=S)[nH]c2ccc(N3CCOCC3)cc2c1=O)NCc1cccc(Cl)c1	–	–	16.4µM	?	–
CC(=O)Oc1ccc(N2C(=O)C3C4C=CC(CO)(O4)C3C2=O)cc1 (configuration not stated)	–	–	?	?	–
Cc1nn(-c2ccccc2)c(C)c1/C=N/NC(=O)CSc1nnc(-c2ccccc2)n1-c1ccc(Cl)cc1	–	–	?	–	–
CC1(C)Cc2c(sc(NC(=O)COc3ccc(Cl)cc3Cl)c2C(N)=O)C(C)(C)N1	–	–	23µM	?	–
CC[N+]1(CC(=O)c2ccc(Br)cc2)CCCCC1	–	–	·	·	·
COc1cc(/C=C/c2nc3ccccc3c(=O)[nH]2)ccc1O	–	?	·	·	–
